Measurements taken from the supplement of paper PMC12808144.
Values without a mark were called inactive.

The compounds below were run on Mel-DCC-11-R (assay: cell viability relative to DMSO control (fraction of DMSO control); higher = less cytotoxic, active = 0.8 or less). Details: 1 µM; 120 h; vemurafenib co-treatment 8 µM.
In short: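 For 120 h, duplicate wells of 384-well plates held 1 µM of each of 315 approved anti-cancer drugs (TargetMol), spotted acoustically before cells were added in 40 µl per well. Immortalized NHEM-hTERT melanocytes were seeded at 2500/well, and patient-derived Mel-DCC-11 plus its resistant subline Mel-DCC-11-R at 1500/well. The subline was run both without and with 8 µM of its selecting drug, and ATPlite 1step luminescence was read. Viability was normalised to vehicle-treated wells and averaged over the two replicates.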

| Structure (SMILES) | cell viability |
| --- | --- |
| O=C(NC(Cc1cc(=O)[nH]c2ccccc12)C(=O)O)c1ccc(Cl)cc1 (stereo unspecified) [Rebamipide] | 1.24 |
| Nc1ccc(F)cc1NC(=O)c1ccc(CNC(=O)/C=C/c2cccnc2)cc1 [Chidamide] | 1.16 |
| O=c1[nH]c(=O)n([C@H]2C[C@H](O)[C@@H](CO)O2)cc1C(F)(F)F [Trifluridine] | 1.06 |
| C#CCC(Cc1cnc2nc(N)nc(N)c2n1)c1ccc(C(=O)N[C@@H](CCC(=O)O)C(=O)O)cc1 (stereo partly specified) [Pralatrexate] | 1.09 |
| CC(=O)O.CC(C)C[C@H](NC(=O)[C@@H](COC(C)(C)C)NC(=O)[C@H](Cc1ccc(O)cc1)NC(=O)[C@H](CO)NC(=O)[C@H](Cc1c[nH]c2ccccc12)NC(=O)[C@H](Cc1cnc[nH]1)NC(=O)[C@@H]1CCC(=O)N1)C(=O)N[C@@H](CCCN=C(N)N)C(=O)N1CCC[C@H]1C(=O)NNC(N)=O [Goserelin acetate] | 1.13 |
| O=C(O)CCc1nc2ccccc2[nH]1 [Procodazole] | 1 |
| CS(=O)(=O)c1ccc(C(=O)Nc2ccc(Cl)c(-c3ccccn3)c2)c(Cl)c1 [Vismodegib] | 0.892 |
| Oc1ccc(/C=C/c2cc(O)cc(O)c2)cc1 [Resveratrol] | 1.16 |
| Nc1nc(=O)c2c([nH]1)NC[C@H](CNc1ccc(C(=O)N[C@@H](CCC(=O)[O-])C(=O)[O-])cc1)N2C=O.[Ca+2] [Calcium Levofolinate] | 1.27 |
| C=CC(=O)N1CCC[C@@H](n2nc(-c3ccc(Oc4ccccc4)cc3)c3c(N)ncnc32)C1 [Ibrutinib] | 0.733 (active) |
| COc1cccc2c1C(=O)c1c(O)c3c(c(O)c1C2=O)C[C@@](O)(C(C)=O)C[C@@H]3O[C@H]1C[C@H](N)[C@H](O)[C@H](C)O1.Cl [Daunorubicin hydrochloride] | 0.0387 (active) |
| COc1ccc2cc1Oc1ccc(cc1)C[C@H]1c3cc(c(OC)cc3CCN1C)Oc1c(OC)c(OC)cc3c1[C@H](C2)N(C)CC3 [Tetrandrine] | 1.05 |
| C1=C/COCc2cc(ccc2OCCN2CCCC2)Nc2nccc(n2)-c2cccc(c2)COC/1 [Pacritinib] | 1.06 |
| CC(C)Cn1cnc2c(N)nc3ccccc3c21 [Imiquimod] | 1.07 |
| c1cn2cc(-c3ccc4cn[nH]c4c3)nc(Nc3ccc(N4CCOCC4)cc3)c2n1 [Entospletinib] | 0.877 |
| CC[C@H](Nc1ncnc2[nH]cnc12)c1nc2cccc(F)c2c(=O)n1-c1ccccc1 [Idelalisib] | 0.961 |
